Test results reported in PubChem BioAssay AID1159580 (chemical genetic matrix, 2015).
The whole screen tested about 5,500 compounds, of which about 2,000 (36%) were called active. Inconclusive results (about 18%) are left out. Rule as the data show it: active = normalized growth mostly below about 0.91 (no sharp cut-off); inconclusive = no clear call, values can overlap the other calls; inactive = mostly above about 0.92. Some of the results follow.

Test: chemical genetic growth profiling, strain panel (AID 1159580);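 also: tested at 20 µM; growth read once vehicle control cultures reached saturation at 30 °C; 1 = growth at the plate median or of vehicle wells; lower values mean less growth of the strain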
Conditions: S. cerevisiae deletion strains, growth OD
[1] = locus YDR150W, strain NUM1, hits give low values
[2] = locus YMR307W, strain GAS1, hits give low values
[3] = locus YPL055C, strain LGE1, hits give low values

Measured: normalized growth

C[C@]12C=CC(=O)C=C1CC[C@H]1[C@@H]3C[C@@H](O)[C@](O)(C(=O)CO)[C@@]3(C)C[C@H](O)[C@@]12F
inactive: locus YAL040C, strain CLN3, hits give low values 1.02 | locus YCL061C, strain MRC1 (second series), hits give low values 1.01 | [1] 1 | locus YDR363W, strain ESC2, hits give low values 1.05 | locus YER002W, strain NOP16, hits give low values 1.01 | locus YGR078C, strain PAC10, hits give low values 1 | [2] 1.02 | locus YNL128W, strain TEP1, hits give low values 1.01 | locus YNL153C, strain GIM3, hits give low values 1 | locus YNL175C, strain NOP13, hits give low values 1 | locus YNL197C, strain WHI3, hits give low values 0.987 | locus YNL224C, strain SQS1, hits give low values 1.01 | locus YOR083W, strain WHI5 (second series), hits give low values 1.01 | [3] 1.03

CSCCC(NC=O)C(=O)NC(CC(C)C)C(=O)NC(Cc1ccccc1)C(=O)O (centres undefined)
inactive: locus YAL013W, strain DEP1, hits give low values 1.01 | locus YAL021C, strain ccr4, hits give low values 1.01 | locus YAL026C, strain drs2, hits give low values 1 | locus YAL030W, strain snc1, hits give low values 1 | locus YBL061C, strain skt5, hits give low values 1 | locus YBR009C, strain hhf1, hits give low values 1 | locus YBR021W, strain FUR4, hits give low values 0.998 | locus YBR023C, strain chs3, hits give low values 1 | locus YBR171W, strain sec66, hits give low values 0.998 | locus YBR229C, strain ROT2, hits give low values 1 | locus YBR231C, strain swc5, hits give low values 0.997 | locus YBR279W, strain paf1, hits give low values 1.01 | locus YCL011C, strain gbp2, hits give low values 1 | locus YCL016C, strain dcc1, hits give low values 1 | locus YCL029C, strain bik1, hits give low values 0.983 | locus YCL061C, strain MRC1, hits give low values 1.01 | locus YCL069W, strain vba3, hits give low values 1.01 | locus YCR088W, strain abp1, hits give low values 0.999 | locus YDL005C, strain med2, hits give low values 0.988 | locus YDL035C, strain GPR1, hits give low values 0.999 | locus YDL040C, strain nat1, hits give low values 1 | locus YDL074C, strain BRE1, hits give low values 1.03 | locus YDL101C, strain DUN1, hits give low values 1.02 | locus YDL134C, strain PPH21, hits give low values 0.996 | locus YDL185W, strain tfp1, hits give low values 0.994 | locus YDL192W, strain arf1, hits give low values 0.994 | locus YDR001C, strain nth1, hits give low values 1 | locus YDR069C, strain doa4, hits give low values 1 | locus YDR101C, strain arx1, hits give low values 1 | locus YDR137W, strain rgp1, hits give low values 1.01 | [1] 1.01 | locus YDR159W, strain sac3, hits give low values 1 | locus YDR162C, strain NBP2, hits give low values 1 | locus YDR195W, strain ref2 0.97 | locus YDR297W, strain sur2, hits give low values 0.99 | locus YDR318W, strain mcm21, hits give low values 1.01 | locus YDR334W, strain swr1, hits give low values 1.01 | locus YDR335W, strain msn5, hits give low values 1 | locus YDR388W, hits give low values 1 | locus YDR392W, strain spt3, hits give low values 1.01 | locus YDR502C, strain sam2, hits give low values 1 | locus YEL003W, strain gim4, hits give low values 1 | locus YEL037C, strain rad23, hits give low values 1.01 | locus YEL061C, strain CIN8 (second series), hits give low values 1.02 | locus YEL061C, strain CIN8, hits give low values 1.01 | locus YER015W, strain faa2, hits give low values 1 | locus YER016W, strain bim1, hits give low values 1 | locus YER110C, hits give low values 1.01 | locus YER111C, strain swi4, hits give low values 1 | locus YER155C, strain BEM2 (second series), hits give low values 0.995 | locus YER155C, strain BEM2, hits give low values 1.01 | locus YER167W, strain BCK2, hits give low values 0.995 | locus YFR010W, strain ubp6, hits give low values 1 | locus YGL078C, strain dbp3, hits give low values 0.99 | locus YGL086W, strain mad1, hits give low values 1 | locus YGL167C, strain pmr1, hits give low values 1 | locus YGL173C, strain kem1, hits give low values 1.01 | locus YGL227W, strain vid30, hits give low values 0.992 | locus YGL240W, strain doc1, hits give low values 1 | locus YGL248W, strain PDE1, hits give low values 1.01 | locus YGL253W, strain hxk2, hits give low values 0.995 | locus YGR135W, strain pre9, hits give low values 1 | locus YGR252W, strain gcn5, hits give low values 1.01 | locus YHR013C, strain ard1, hits give low values 1 | locus YHR027C, strain rpn1, hits give low values 0.986 | locus YHR030C, strain SLT2, hits give low values 0.998 | locus YHR079C, strain IRE1 (second series), hits give low values 1 | locus YHR094C, strain hxt1, hits give low values 1 | locus YHR129C, strain ARP1, hits give low values 1.01 | locus YHR142W, strain chs7, hits give low values 1.01 | locus YHR200W, strain rpn10, hits give low values 0.98 | locus YIL066C, strain RNR3, hits give low values 0.996 | locus YIL073C, strain SPO22, hits give low values 1.01 | locus YIL125W, strain kgd1, hits give low values 0.998 | locus YIR030C, strain dcg1, hits give low values 0.99 | locus YJL092W, strain hpr5, hits give low values 0.993 | locus YJL095W, strain BCK1 (second series), hits give low values 1 | locus YJL095W, strain BCK1, hits give low values 1.03 | locus YJL115W, strain asf1, hits give low values 1.01 | locus YJL129C, strain trk1, hits give low values 1 | locus YJL134W, strain LCB3, hits give low values 1 | locus YJL154C, strain vps35, hits give low values 1 | locus YJL164C, strain tpk1, hits give low values 1.01 | locus YJL166W, strain qcr8, hits give low values 1.03 | locus YJL168C, strain set2, hits give low values 1.01 | locus YJL187C, strain SWE1 (second series), hits give low values 1.04 | locus YJL187C, strain SWE1, hits give low values 0.999 | locus YJR043C, strain POL32, hits give low values 0.992 | locus YJR075W, strain HOC1, hits give low values 1.02 | locus YKL009W, strain mrt4, hits give low values 1.01 | locus YKL068W, hits give low values 0.996 | locus YKL085W, strain MDH1 (second series), hits give low values 0.995 | locus YKL085W, strain MDH1, hits give low values 0.995 | locus YKL160W, strain elf1, hits give low values 1.01 | locus YKL190W, strain CNB1, hits give low values 1.01 | locus YKR001C, strain vps1, hits give low values 0.992 | locus YKR026C, strain gcn3, hits give low values 0.994 | locus YKR091W, strain srl3, hits give low values 1.01 | locus YLL001W, strain dnm1, hits give low values 1 | locus YLL026W, hits give low values 0.996 | locus YLL041C, strain sdh2, hits give low values 1.01 | locus YLR027C, strain aat2, hits give low values 0.988 | locus YLR039C, strain RIC1, hits give low values 1 | locus YLR058C, strain SHM2, hits give low values 1.02 | locus YLR102C, strain apc9, hits give low values 1 | locus YLR221C, strain rsa3, hits give low values 0.998 | locus YLR258W, strain gsy2, hits give low values 1.02 | locus YLR262C, strain YPT6 (second series), hits give low values 1.02 | locus YLR262C, strain YPT6, hits give low values 1.05 | locus YLR268W, strain sec22, hits give low values 1 | locus YLR320W, strain mms22, hits give low values 0.998 | locus YLR330W, strain CHS5, hits give low values 1.01 | locus YLR342W, strain FKS1 (second series), hits give low values 1.01 | locus YLR342W, strain FKS1, hits give low values 1 | locus YLR357W, strain rsc2, hits give low values 0.971 | locus YLR370C, strain arc18, hits give low values 1 | locus YLR371W, strain rom2, hits give low values 1.01 | locus YLR384C, strain iki3, hits give low values 1 | locus YLR418C, strain cdc73, hits give low values 0.998 | locus YML016C, strain PPZ1, hits give low values 1 | locus YML032C, strain rad52, hits give low values 0.998 | locus YML120C, strain ndi1, hits give low values 1.01 | locus YML124C, strain tub3, hits give low values 1 | locus YMR058W, strain fet3, hits give low values 1 | locus YMR078C, strain ctf18, hits give low values 1 | locus YMR125W, strain sto1, hits give low values 0.993 | locus YMR129W, hits give low values 1 | locus YMR205C, strain PFK2, hits give low values 1 | locus YMR223W, strain ubp8, hits give low values 1 | locus YMR231W, strain pep5, hits give low values 0.977 | [2] 1.05 | locus YNL067W, strain RPL9B, hits give low values 1.03 | locus YNL071W, strain lat1, hits give low values 1 | locus YNL209W, strain ssb2, hits give low values 1.01 | locus YNL233W, strain BNI4, hits give low values 1.02 | locus YNL248C, strain rpa49, hits give low values 1 | locus YNL250W, strain rad50, hits give low values 1.01 | locus YNL271C, strain bni1, hits give low values 0.996 | locus YNL298W, strain CLA4, hits give low values 1 | locus YNL307C, strain MCK1, hits give low values 1 | locus YNL322C, strain KRE1 (second series), hits give low values 0.996 | locus YNR049C, strain mso1, hits give low values 0.998 | locus YNR052C, strain pop2, hits give low values 1 | locus YOL006C, strain TOP1, hits give low values 1.06 | locus YOL012C, strain htz1 0.872 | locus YOL147C, strain pex11, hits give low values 1 | locus YOR001W, strain rrp6, hits give low values 1.01 | locus YOR061W, strain CKA2, hits give low values 0.997 | locus YOR069W, strain VPS5, hits give low values 1 | locus YOR070C, strain gyp1, hits give low values 1.02 | locus YOR080W, strain dia2, hits give low values 0.99 | locus YOR083W, strain WHI5, hits give low values 1 | locus YOR106W, strain vam3, hits give low values 1.01 | locus YOR136W, strain idh2, hits give low values 1.01 | locus YOR144C, strain elg1, hits give low values 0.987 | locus YOR184W, strain ser1, hits give low values 0.986 | locus YOR265W, strain rbl2, hits give low values 1.01 | locus YOR270C, strain vph1, hits give low values 1.03 | locus YOR290C, strain snf2, hits give low values 1.01 | locus YOR316C, strain cot1, hits give low values 1 | locus YPL051W, strain arl3, hits give low values 0.996 | [3] 1.01 | locus YPL078C, strain atp4, hits give low values 1 | locus YPL106C, strain sse1, hits give low values 0.99 | locus YPL240C, strain hsp82, hits give low values 0.999 | locus YPR119W, strain clb2, hits give low values 1 | locus YPR141C, strain kar3, hits give low values 0.985 | locus YPR163C, strain tif3, hits give low values 1 | locus YPR167C, strain met16, hits give low values 0.994 | strain wtn01, hits give low values 0.986
